Screens from PubChem.
Compounds with a hit are over-represented: about 5% of the library has one in this group of screens.
VACV mCherry inh: vaccinia inhibition (mCherry reporter). Vaccinia virus mCherry reporter infection, fluorescence. Potency, µM (doses to about 36.5 µM), inactives show at the highest dose activity change, negative = inhibition, usual class: inhibitors. 0.63% of 310,000 active; calls by dose curve; tested in A549 cells; also: potency is read from the fitted curve at half-maximal effect; nearly all actives have a fitted effect of over 35% in size
Tb PYK inh: blocks Trypanosoma brucei pyruvate kinase. TbPYK enzyme, Kinase-Glo Plus ATP luminescence, 45 min. Potency, µM (top dose mostly 76.8 µM), inactives show at the top dose activity, negative = inhibition, actives largely listed as inhibitors. 0.12% of 410,000 active. AID 624173; also: potency is read from the fitted curve at half-maximal effect; nearly all actives have a fitted effect of over 50% in size
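T. brucei PYK with substrate was exposed to pin-transferred compounds across a concentration series, then started with 130 uM ADP (final). After 45 min at room temperature, Kinase-Glo Plus luminescence was read, normalized and curve-fitted.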
LmPK inhibitor: LmPK (Leishmania mexicana) enzyme inhibition. purified LmPK, Kinase-Glo ATP luminescence, 1 h. Q27686. Potency, µM (highest dose often 57.5 µM), inactives show top-dose activity change, negative = inhibition, actives largely listed as inhibitors. 0.37% of 290,000 active; also: potency is read from the fitted curve at half-maximal effect
Target sequence (Q27686 whole entry, looked up): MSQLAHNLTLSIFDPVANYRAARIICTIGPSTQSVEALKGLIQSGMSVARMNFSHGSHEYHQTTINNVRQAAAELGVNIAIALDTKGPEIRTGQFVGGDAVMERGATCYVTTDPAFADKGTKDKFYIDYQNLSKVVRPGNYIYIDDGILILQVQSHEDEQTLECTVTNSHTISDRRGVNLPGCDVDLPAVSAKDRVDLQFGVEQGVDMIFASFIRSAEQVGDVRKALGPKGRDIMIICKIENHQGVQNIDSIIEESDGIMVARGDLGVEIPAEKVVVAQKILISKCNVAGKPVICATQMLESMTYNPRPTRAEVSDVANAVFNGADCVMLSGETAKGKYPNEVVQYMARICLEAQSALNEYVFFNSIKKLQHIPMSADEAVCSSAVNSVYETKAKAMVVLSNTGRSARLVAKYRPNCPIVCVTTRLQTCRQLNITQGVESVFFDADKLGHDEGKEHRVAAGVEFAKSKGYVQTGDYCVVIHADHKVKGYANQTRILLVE
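Kinase-Glo luminescence read after 1 h RT reaction of 0.1 nM LmPK with 0.5 mM PEP and 0.1 mM ADP. Activity scaled between uninhibited and enzyme-free controls.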
HCMV inh: human cytomegalovirus inhibition. activity change, negative = inhibition, % at 57.5 µM. HFF cells, HCMV-luciferase reporter, 72 h; stronger effect = lower value. 4.5% of 410,000 active; in the data active = activity change below about -60%; inconclusive = no clear call, values can overlap the other calls; inactive = above about -39%
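HFF cells seeded 16 h at 37C, treated with compounds, infected with luciferase-reporter HCMV at MOI 1 PFU/cell; luciferase read at 72 h post infection, normalized to buffer-only and Salinomycin controls.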
Vaccinia Venus: inhibitors of vaccinia virus (Venus reporter) | AID 720580 | Potency, µM (doses to about 36.5 µM), inactives show at the top dose activity change, negative = inhibition, hits mostly inhibitors | Vaccinia virus Venus reporter expression, fluorescence | 0.46% of 330,000 active; calls by dose curve; tested in A549 cells; also: potency is read from the fitted curve at half-maximal effect; nearly all actives have a fitted effect of over 30% in size
Active calls of the source: *; i = inactive; ? = inconclusive; nt = not tested or not shown; [ ] = dose if it differs, or a comment. Unless noted, calls follow the shape of the dose curve; as a rule, active = well fitted curve in the direction sought with a large enough effect; inconclusive = small, poorly fitted or top-dose-only effect, or another doubt; inactive = no such curve, though single readings can be large; an effect the other way counts as inactive or inconclusive. % is scaled to controls: 0 for no effect and ±100 for the full control effect.

SMILES	VACV mCherry inh	Tb PYK inh	LmPK inhibitor	HCMV inh	Vaccinia Venus
CC1=CC(C)(C)Nc2ccc(OC(=O)c3cccnc3)cc21	nt	-0.1%	5.0%	-91.7*	nt
O=C1Nc2ccccc2C12OCCCO2	nt	-5.6%	-2.3%	58.1	-15.3%
Cc1ccc(OCCn2cc(C(=O)C3CCCCC3)c3ccccc32)cc1	-12.8%	0.2%	nt	-101.0*	-9.6%
CCOc1ccc(-n2c(SCC(=O)Nc3ccc(F)cc3)nc3c([nH]c4ccccc43)c2=O)cc1	-6.3%	-1.2%	nt	-3.2	-0.7%
Cc1ccc(C)c(S(=O)(=O)N2CCN(C(=O)C3CCN(C(=O)c4ccc(F)cc4)CC3)CC2)c1	-13.0%	5.2%	nt	?	-28.3%
O=C(Nc1nnc2n1CCS2)c1ccccc1	-10.0%	0.9%	nt	-67.5*	-5.3%
Cn1nnnc1SCc1nc2scc(-c3ccccc3)c2c(=O)[nH]1	nt	3.0%	-8.2%	12.3	nt
Cn1c(SCC(=O)NCC2CCCO2)ncc(C(=O)Nc2ccc(F)cc2)c1=O (stereo unspecified)	-11.6%	2.5%	nt	3.6	-7.2%
CC1CC(C)CN(S(=O)(=O)c2ccc(Oc3ccc([N+](=O)[O-])cc3)cc2)C1 (stereo unspecified)	-8.6%	0.9%	4.4%	-72.0*	-2.9%
O=C(Nc1cc(Sc2nc3ccccc3s2)cc([N+](=O)[O-])c1)c1ccccc1	?	-7.6%	4.8%	-35.6	?
O=C1CC(/C=C/c2cccnc2)=Nc2ccccc2N1	?	-8.6%	-22.7%	-26.4	?
COCc1cc(C)nc(N/N=C/c2ccc(-c3ccc(Cl)cc3[N+](=O)[O-])o2)c1C#N	-5.9%	-0.4%	4.9%	-6.2	-1.8%
Cc1nc(NC(=O)c2ccc(Br)o2)sc1C	-1.6%	-6.7%	15.8µM*	101.6	-1.5%
CCc1ccc2nc(N(CCCN(C)C)C(=O)c3ccc(S(=O)(=O)N4CCCc5ccccc54)cc3)sc2c1	?	-4.4%	-1.1%	-89.2*	?
Cc1ccc(NC(=O)COC(=O)c2cccc(S(=O)(=O)N3CCCCCC3)c2)cc1	-11.3%	-2.2%	nt	44.3	-9.3%
Cc1cc(C)nc(NS(=O)(=O)c2ccc(NCN3C(=O)c4ccccc4C3=O)cc2)n1	?	-11.3%	nt	-7.7	1.1%
Cc1ccccc1CN1C[C@@H]2C[C@@H](c3cn[nH]c3-c3ccccc3)N3CCC[C@@]23C1=O	-11.1%	-2.9%	4.2%	-66.4*	-7.4%
COc1ccccc1NS(=O)(=O)NC(=O)c1cn(C)c2ccccc12	nt	-2.4%	0.4%	0.0	nt
CN(Cc1ccccc1)C(=O)COC(=O)C1CCN(S(=O)(=O)c2ccc(Cl)c(C(F)(F)F)c2)CC1	i	1.5%	nt	-65.9*	2.1%
CC(=O)Nc1ccc(NC(=O)COC(=O)c2ccc(S(=O)(=O)N(C)c3ccccc3)cc2)cc1	nt	0.0%	nt	-100.2*	nt
O=C(COC(=O)C1(c2ccc(F)cc2)CCCC1)N1CCN(C(=O)c2ccco2)CC1	nt	-0.2%	-1.8%	-106.2*	-24.6%
CN(C)c1cc[n+](Cc2c(Cl)cccc2Cl)cc1	nt	1.5%	-3.2%	-87.4*	nt
N#CC1=C2SCN(c3ccccc3)CN2C(=O)CC1c1c(Cl)cccc1Cl (stereo unspecified)	-10.9%	2.51µM*	-12.3%	-2.2	-10.8%
CC(=O)Nc1ccc(NC(=O)C(C)OC(=O)/C=C/c2cn(-c3ccccc3)nc2-c2cccnc2)cc1 (stereo unspecified)	12.6µM*	-13.3%	3.4%	-94.1*	?
C[N+](C)(CCOc1ccccc1)Cc1ccccc1	i	0.8%	nt	15.4	-16.4%
COc1ccc(CNC(=O)OCCN2CCN(S(=O)(=O)c3ccc(C)cc3)CCC2=O)cc1	i	3.6%	2.9%	-65.2*	-23.5%
O=C1NC[C@H](Cc2ccc(O)cc2)N(C[C@@H]2CCCN2C[C@H](Cc2ccc(O)cc2)N2C[C@H](Cc3ccccc3)N(CC3CCCCC3)C(=O)C2=O)C1=O	-12.1%	-10.9%	nt	-25.5	-11.6%
CCc1ccc(-n2c(SCC(=O)Nc3cccc(S(=O)(=O)NC4=NCCCCC4)c3)nc3ccccc3c2=O)cc1	-4.9%	-16.3%	-1.4%	-25.8	-20.0%
